Assay results as given in PubChem BioAssay AID1779 (Sanford-Burnham Center for Chemical Genomics, 2009).
Screen size: about 290,000 compounds; about 160 (0.055%) were called active. Rule as the data show it: active = inhibition above about 50%; inactive = the rest. Many of the other results were omitted from the sample, so actives are more common in it than they were.

These compounds were tested against Tyrosine-protein phosphatase non-receptor type 22 (Homo sapiens) (UniProt Q9Y2R2) (assay: inhibitors of LYP phosphatase, biochemical, fluorescence intensity, uHTS (AID 1779;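 also: plate controls were vehicle with enzyme for no effect and no enzyme for full effect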)). Conditions: recombinant LYP phosphatase, at 11.5 µM, hits give high values.
Chain of Tyrosine-protein phosphatase non-receptor type 22 (Homo sapiens) (Q9Y2R2 whole entry, looked up): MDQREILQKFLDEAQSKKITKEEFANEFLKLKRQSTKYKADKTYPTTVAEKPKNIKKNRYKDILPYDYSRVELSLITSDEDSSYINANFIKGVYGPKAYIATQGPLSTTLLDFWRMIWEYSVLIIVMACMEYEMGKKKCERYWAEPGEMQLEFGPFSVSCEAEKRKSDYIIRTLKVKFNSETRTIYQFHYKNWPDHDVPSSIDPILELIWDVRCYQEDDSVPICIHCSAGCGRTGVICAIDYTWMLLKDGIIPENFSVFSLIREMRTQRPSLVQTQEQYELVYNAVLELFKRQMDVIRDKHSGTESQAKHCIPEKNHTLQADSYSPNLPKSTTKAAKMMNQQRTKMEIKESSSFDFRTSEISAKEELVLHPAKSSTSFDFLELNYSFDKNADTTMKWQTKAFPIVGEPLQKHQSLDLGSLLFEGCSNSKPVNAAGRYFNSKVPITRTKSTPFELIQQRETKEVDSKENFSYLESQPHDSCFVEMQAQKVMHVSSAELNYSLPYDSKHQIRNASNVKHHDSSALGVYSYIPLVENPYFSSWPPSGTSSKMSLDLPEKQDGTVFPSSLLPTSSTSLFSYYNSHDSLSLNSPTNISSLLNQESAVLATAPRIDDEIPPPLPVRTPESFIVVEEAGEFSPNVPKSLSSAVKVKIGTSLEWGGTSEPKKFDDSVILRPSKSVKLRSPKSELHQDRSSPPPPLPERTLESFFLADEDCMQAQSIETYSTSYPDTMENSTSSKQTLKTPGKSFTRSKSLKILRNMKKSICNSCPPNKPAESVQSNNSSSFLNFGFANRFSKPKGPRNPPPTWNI

Row | Structure (SMILES) | inhibition
1 | COc1cccc(N(C(=O)Cn2nnc(-c3ccc(Cl)cc3)n2)C(C(=O)NCC2CCCO2)c2ccc(C)cc2)c1 (centres undefined) | -1.9% (inactive)
2 | COc1ccccc1NC(=O)CSc1nnc(Cc2cccn2C)n1-c1ccc(F)cc1 | 1.1% (inactive)
3 | CCCc1cc(-c2n[nH]c(=S)n2CC)cs1 | -1.3% (inactive)
4 | FC(F)(F)c1cc(Cl)c2nnc(-c3cccnc3)n2c1 | -4.4% (inactive)
5 | CC1=NNC(=O)C1CCC(=O)N/N=C(\C)c1ccccc1 (centres undefined) | -4.6% (inactive)
6 | COc1ccc(N2C(=O)CC(NC34CC5CC(CC(C5)C3)C4)C2=O)c(OC)c1 (centres undefined) | -6.7% (inactive)
7 | COc1ccc(CCNC(=O)CCC(=O)N2CCN(S(=O)(=O)c3ccccc3)CC2)cc1OC | -4.5% (inactive)
8 | O=C(COc1ccc(/C=N/NC(=O)c2ccncc2)cc1)Nc1cccc([N+](=O)[O-])c1 | -3.3% (inactive)
9 | CSCC[C@H](NC(=O)Nc1cccc(C(F)(F)F)c1)C(=O)O | 61.2% (active)
10 | COc1cc2c(C#N)c(N3CCCCC3)nc(N)c2c(N)n1 | -1.1% (inactive)
11 | COC(=O)C1CCN(c2ccc([N+](=O)[O-])cc2)CC1 | -2.8% (inactive)
12 | O=C(OC1CCCCC1)c1ccc2c(c1)C1C=CCC1C(C(=O)O)N2 (centres undefined) | 64% (active)
13 | O=C(NNC(=O)c1ccccc1)C(=O)N1CCCCC1 | 2.5% (inactive)
14 | CN1CCN(S(=O)(=O)c2ccc3ccccc3c2)CC1 | -4.3% (inactive)
15 | O=C(c1cccs1)N1CCCC1 | -12% (inactive)
16 | Fc1ccc(-c2csc(=S)[nH]2)cc1 | -2% (inactive)
17 | COc1ccc(OC(C)C(=O)N2CCOCC2)cc1 (centres undefined) | -9.8% (inactive)
18 | CC1(C)CCC(=O)N(c2ccccc2)C1=O | -3% (inactive)
19 | O=C(OC1CCOC1=O)c1cccc(S(=O)(=O)N2CCc3ccccc3C2)c1 (centres undefined) | -8.2% (inactive)
20 | CCOC(=O)C1CCN(C(=O)Nc2ccc3nc(C)c(C)nc3c2)CC1 | -2.2% (inactive)
21 | O=C(NCc1ccncc1)c1cncc(Br)c1 | -9.5% (inactive)
22 | COc1cc(/C=C(\C#N)C(=O)Nc2cccc(C(=O)O)c2)ccc1OCc1ccc(C)cc1 | -1.7% (inactive)
23 | COc1ccc(Cn2c3nc4ccccc4nc3c3c(=O)n(Cc4ccco4)cnc32)cc1 | 24.1% (inactive)
24 | COc1cccc(OC)c1C(=O)Nc1cccc(-c2ccc3nncn3n2)c1 | -6.9% (inactive)

Row | Structure (SMILES) | inhibition
25 | Cc1ccc(C)n1-c1ccc(-c2ccn[nH]2)cc1 | 50% (active)
26 | CCn1cc(CNC(=O)c2cccc([N+](=O)[O-])c2)cn1 | -11.2% (inactive)
27 | Cc1ccc(OCC(=O)N/N=C\c2ccco2)c(C)c1 | 51.3% (active)
28 | COc1ccc(CNC(=O)c2cc(-c3ccccc3O)n[nH]2)cc1 | 53.5% (active)
29 | O=C(O)C1Nc2c(O)cccc2C2C=CCC12 (centres undefined) | 52% (active)
30 | COc1cccc(-n2c(=O)c3sccc3n(CC(=O)NCC3CCCO3)c2=O)c1 (centres undefined) | -10.8% (inactive)
31 | CSCCC(NC(=O)c1ccccc1)C(=O)N(C)CC(=O)Nc1ccc(N2CCOCC2)cc1 (centres undefined) | -6.8% (inactive)
32 | C=CCOc1ccc2cccc(/C=N/NC(=O)c3cc4cc([N+](=O)[O-])ccc4s3)c2c1 | -4.5% (inactive)
33 | Cc1cccc(NC(=O)CN2CCOCC2)c1C | -9.5% (inactive)
34 | O=C(CSc1ccc2c(c1)OCCO2)Nc1ccc(Cl)cn1 | -8.6% (inactive)
35 | COc1cc2c(cc1OC)C(C(=O)N1CCCCC1)C(c1ccccc1F)N(C)C2=O (centres undefined) | 64.6% (active)
36 | CCN(CC)CCNC(=O)C1CCN(S(=O)(=O)N2CCCCC2)CC1 | -7.2% (inactive)
37 | CC(=O)NCCNC(=O)CNC(=O)c1ccc(Cl)cc1 | -1.1% (inactive)
38 | CCC(=O)N(Cc1cc2cc(OC)ccc2[nH]c1=O)c1cccc(C)c1 | -4.9% (inactive)
39 | O=C(NCc1ccccc1)c1cncc(Br)c1 | 67.8% (active)
40 | CCS(=O)(=O)N1CCN(S(=O)(=O)c2ccc3ccccc3c2)CC1 | -9.2% (inactive)
41 | CCC1=C(OC(=O)N(CC)CC)N2C(=O)OC(=NCC3CC3)[C@]2(C)[C@H]2C1=CC[C@H]1C(=O)NC(=O)[C@H]12 | -0.8% (inactive)
42 | CC(=O)Nc1cccc(NC(=O)c2c(-c3ccccc3Cl)noc2C)c1 | -3.7% (inactive)
43 | COc1cc(=O)n(C)c2cc(N(C)C)ccc12 | -9.9% (inactive)
44 | O=C(Nc1nccs1)c1ccc(S(=O)(=O)NCc2cccs2)cc1 | 84.4% (active)
45 | CCCOC(=O)c1c(-c2ccc(C)cc2C)csc1NC(=O)C1C2CCC(O2)C1C(=O)O (centres undefined) | 66.6% (active)
46 | O=C1CC(N2CCN(c3cccc(C(F)(F)F)c3)CC2)C(=O)N1c1ccc(F)cc1 (centres undefined) | 4.8% (inactive)
47 | CC(=Nc1ccccc1)c1sc2ccccc2c1O | 2% (inactive)
48 | O=C(O)C1CCCCC1C(=O)Nc1ccc(F)c(F)c1 (centres undefined) | 51.4% (active)

Row | Structure (SMILES) | inhibition
49 | O=C(O)CCCN1C(=O)/C(=C\c2ccc(-c3nc4ccccc4s3)o2)SC1=S | 6.8% (inactive)
50 | CC1(NC(=O)CC[N+](C)(C)CCO)CS(=O)(=O)CC1S(=O)(=O)[O-] (centres undefined) | 0.6% (inactive)
51 | Cc1nnc(SCc2cccs2)[nH]c1=O | -5.9% (inactive)
52 | CCCC[N+](C)(C)CCC(=O)NC(C)(C)CS(=O)(=O)[O-] | -4.3% (inactive)
53 | COc1ccc(C2SCC(=O)N2CCCN(C)C)cc1 (centres undefined) | 50.7% (active)
54 | Brc1ccc(C2Nc3cccc4cccc(c34)N2)o1 | 80.6% (active)
55 | CCOC(=O)NC(=O)C(=CNc1cccc(OC)c1)C(=O)NC(=O)OCC | -7.5% (inactive)
56 | CS(=O)(=O)c1ccc(Cl)c(S(=O)(=O)NCc2ccccc2)c1 | -8.1% (inactive)
57 | CCC(=O)Nc1ccc(/C(C)=N/NC(=O)c2c(-c3ccccc3Cl)noc2C)cc1 | -2.5% (inactive)
58 | CCOC(=O)c1ccc(NC(=O)c2nn(CC)cc2Br)cc1 | -4.5% (inactive)
59 | Brc1cccc(C2Nc3cccc4cccc(c34)N2)c1 | -6.2% (inactive)
60 | CCSc1nnc(NC(=O)C2CCCCC2)s1 | -4.2% (inactive)
61 | CCOC1(C)OCC(=O)[C@]2(CCC3C4CCC5=CC(=O)C=CC5(C)C4C(=O)CC32C)O1 (some centres undefined) | 55.8% (active)
62 | Cc1cc(NC(=O)Nc2ccc(Cl)cc2)no1 | -8.1% (inactive)
63 | O=C(NCc1ccccc1)c1ccc2ccccc2n1 | -6.3% (inactive)
64 | COc1ccc(C2CC23N=C(c2ccccc2)OC3=O)cc1 (centres undefined) | -2.9% (inactive)
65 | C=CCn1c(C)cc(C(=O)CN2NS(=O)(=O)c3ccccc3C2=O)c1C | -3.8% (inactive)
66 | COc1cc(/C=N/NC(=O)c2cc(-c3ccccc3)nc3ccccc23)ccc1O | -1.5% (inactive)
67 | CN(C)CCCN1C(=O)CSC1c1ccccc1 (centres undefined) | -5.4% (inactive)
68 | COc1ccc(Cn2c3nc4ccccc4nc3c3c(=O)n(Cc4ccco4)c(C)nc32)cc1 | 55.8% (active)
69 | CSc1nc(-c2ccccc2)nn1C(=O)c1ccco1 | -3% (inactive)
70 | COc1c(C)cc(C(=O)C2CCCN(C(=O)c3csc(C)n3)C2)cc1C (centres undefined) | -11.3% (inactive)
71 | CCCCc1nc(S(=O)(=O)c2ccc(Cl)cc2)c(N2CCOCC2)o1 | -7.7% (inactive)
72 | COc1ccc(Cc2nnc(NC(=O)c3ccccc3F)s2)cc1OC | 66.6% (active)

Row | Structure (SMILES) | inhibition
73 | CCNc1nc(N)nc(-c2cc(Cl)ccc2OC)n1 | -2.6% (inactive)
74 | COc1ccccc1CNC(=O)c1cc2sccc2n1C | -5.5% (inactive)
75 | O=C(CCc1c[nH]c2ccccc12)OCc1cccc([N+](=O)[O-])c1 | -6% (inactive)
76 | CC(C)N(C(=O)CSc1nc2ccccc2n1Cc1ccccc1F)C(C)C | 5.2% (inactive)
77 | COc1cc(N(C)C)c([N+](=O)[O-])cc1C(=O)NC(C)CNc1ccc([N+](=O)[O-])cc1Cl (centres undefined) | -7.4% (inactive)
78 | COC(=O)C(C(=O)NCC1CCCO1)C1CCCC1 (centres undefined) | -6.5% (inactive)
79 | Cc1nnc(C)n1/N=C/c1ccccc1 | -11% (inactive)
80 | O=C1C2C(C(=O)N1/N=C/c1cc([N+](=O)[O-])ccc1O)C1C=CC2C12CC2 (centres undefined) | 0.1% (inactive)
81 | Cc1ccc2c(c1)N(C(=O)CCC(=O)NCc1ccccc1)CC(C)O2 (centres undefined) | -6.7% (inactive)
82 | O=C(NCCCN1CCCC1=O)c1cccs1 | 2.8% (inactive)
83 | O=C(Cc1cccs1)N1CCN(c2ccc([N+](=O)[O-])cc2)CC1 | 70% (active)
84 | Cc1ccc(-n2ccc(=O)c(C(=O)Nc3ccc(S(=O)(=O)Nc4onc(C)c4C)cc3)n2)cc1 | 2.8% (inactive)
85 | CCCNC(=O)c1ccccc1N1CCN(CCCCN2C(=O)C3CCCCN3C2=O)CC1 (centres undefined) | -16.7% (inactive)
86 | CC(C)n1c(C(=O)OCC(=O)NCc2ccc3c(c2)OCO3)cc2occc21 | 59.5% (active)
87 | CC(=O)Nc1ccc(S(=O)(=O)N2CCC(NC(=O)C(Cc3ccc(C)cc3)NC(C)=O)CC2)cc1 (centres undefined) | -16% (inactive)
88 | CC(NC(=O)CN1CCN(c2ccccc2F)CC1)c1ccccc1 (centres undefined) | -13% (inactive)
89 | Cc1ccc(NC(=Nc2ccc(Br)cc2)N2CCOCC2)cc1C | -2.9% (inactive)
90 | Cc1ccc(NC(=O)C2CCCN2C(=O)NC2CCCCC2)cc1C (centres undefined) | -7% (inactive)
91 | CC(=O)OCC(=O)[C@@]1(O)CC[C@H]2[C@@H]3CCC4=CC(=O)C=C[C@]4(C)[C@H]3C(=O)C[C@@]21C | -4.3% (inactive)
92 | N/C(=N\N=C\c1ccco1)SC1CC(=O)N(c2ccc(C(=O)O)cc2)C1=O (centres undefined) | 1.7% (inactive)
93 | CN1CCN(c2ccccc2NC(=O)Cc2ccc(Cl)cc2)CC1 | -9.1% (inactive)
94 | CCC(=O)NCCc1cc2ccc(C)c(C)c2[nH]c1=O | 1.7% (inactive)
